In PubChem BioAssay (Tox21):
Results filed as inconclusive are left out. The source made the active and inactive calls. Calls follow the shape of the dose curve; as a rule, active = well fitted curve in the direction sought with a large enough effect in the repeat runs; inconclusive = weak or mixed curves; inactive = no such curve, though single readings can be large; an effect the other way counts as inactive or inconclusive.

Key:
[1] = Human pregnane X receptor (PXR) small molecule agonists, qHTS cell viability counter screen (AID 1346977); also: nearly all actives have a fitted effect of over 50% in size
In short: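 Same-well viability read: CellTiter-Fluor added after 23 hr compound exposure, fluorescence measured 1 hr later. Cells were PXR-Luc HepG2 seeded at 2,000/well in 5% charcoal-stripped FBS medium, rested 5 hr before dosing at 37 C.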

[2] = Caspase-3/7 induction in HepG2 cells by small molecules, qHTS assay (AID 1346978); also: nearly all actives have a fitted effect of over 15% in size
In short: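 Wild-type HepG2 cells (2,000/well) were settled 5 h at 37 C, 5% CO2, then exposed to compounds in DMSO for 17 h. Caspase-3/7 activity was read by luminescence 30 min after adding Caspase-Glo 3/7 reagent at room temperature.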

[3] = Caspase-3/7 induction in CHO-K1 cells by small molecules, qHTS cell viability counter screen (AID 1346979); also: nearly all actives have a fitted effect of over 35% in size
In short: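 Cytotoxicity counter screen: CellTiter-Fluor added to compound-treated wild-type CHO-K1 cells at 16 h (37C, 5% CO2), fluorescence measured 1 h later; same wells as caspase-3/7 measurement.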

[4] = Caspase-3/7 induction in CHO-K1 cells by small molecules, qHTS assay (AID 1346980); also: nearly all actives have a fitted effect of over 15% in size
In short: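 Wild-type cells were seeded at 1,500 per well and settled 5 hr at 37 C, 5% CO2, then exposed to DMSO-dissolved compounds for 17 hr. Caspase-Glo 3/7 reagent was added, and luminescence was read after 30min at room temperature.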

[5] = Caspase-3/7 induction in HepG2 cells by small molecules, qHTS cell viability counter screen (AID 1346981); also: series mostly up to about 92 µM; nearly all actives have a fitted effect of over 30% in size
In short: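 Multiplexed with the caspase-3/7 assay: HepG2 cells, 16 hr compound treatment, CellTiter-Fluor viability detection by fluorescence.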

[6] = biological target: Nuclear receptor subfamily 1 group I member 2 (Homo sapiens) (UniProt O75469); assay: Human pregnane X receptor (PXR) small molecule agonists, qHTS assay (AID 1346982); also: nearly all actives have a fitted effect of over 35% in size; also: potency is read from the fitted curve at half-maximal effect
Chain of Nuclear receptor subfamily 1 group I member 2 (Homo sapiens) (O75469 whole entry, looked up): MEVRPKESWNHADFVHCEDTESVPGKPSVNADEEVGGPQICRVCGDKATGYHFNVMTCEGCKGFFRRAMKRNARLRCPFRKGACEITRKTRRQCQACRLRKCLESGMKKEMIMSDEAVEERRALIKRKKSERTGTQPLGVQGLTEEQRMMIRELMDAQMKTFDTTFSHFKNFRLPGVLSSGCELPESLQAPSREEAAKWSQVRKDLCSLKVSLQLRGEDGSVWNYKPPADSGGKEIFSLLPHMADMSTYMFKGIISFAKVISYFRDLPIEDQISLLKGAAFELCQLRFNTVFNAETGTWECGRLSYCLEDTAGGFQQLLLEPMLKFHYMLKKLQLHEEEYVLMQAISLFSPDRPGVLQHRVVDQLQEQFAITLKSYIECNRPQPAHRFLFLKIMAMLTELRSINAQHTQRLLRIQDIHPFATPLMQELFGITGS
In short: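 We seeded PXR-Luc HepG2 cells in assay medium containing 5% charcoal-stripped FBS, added compounds 5 hr later, incubated 24 hr, and read luminescence with ONE-Glo reagent.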

[7] = biological target: Cytochrome P450 2D6 (Homo sapiens) (UniProt P10635); assay: Cytochrome P450 Family 2 Subfamily D Member 6 (CYP2D6) small molecule antagonists: luciferase reporter qHTS assay (AID 1671196); also: nearly all actives have a fitted effect of over 50% in size; also: potency is read from the fitted curve at half-maximal effect; as to activity change, negative = inhibition: series mostly up to about 120 µM
Chain of Cytochrome P450 2D6 (Homo sapiens) (P10635 whole entry, looked up): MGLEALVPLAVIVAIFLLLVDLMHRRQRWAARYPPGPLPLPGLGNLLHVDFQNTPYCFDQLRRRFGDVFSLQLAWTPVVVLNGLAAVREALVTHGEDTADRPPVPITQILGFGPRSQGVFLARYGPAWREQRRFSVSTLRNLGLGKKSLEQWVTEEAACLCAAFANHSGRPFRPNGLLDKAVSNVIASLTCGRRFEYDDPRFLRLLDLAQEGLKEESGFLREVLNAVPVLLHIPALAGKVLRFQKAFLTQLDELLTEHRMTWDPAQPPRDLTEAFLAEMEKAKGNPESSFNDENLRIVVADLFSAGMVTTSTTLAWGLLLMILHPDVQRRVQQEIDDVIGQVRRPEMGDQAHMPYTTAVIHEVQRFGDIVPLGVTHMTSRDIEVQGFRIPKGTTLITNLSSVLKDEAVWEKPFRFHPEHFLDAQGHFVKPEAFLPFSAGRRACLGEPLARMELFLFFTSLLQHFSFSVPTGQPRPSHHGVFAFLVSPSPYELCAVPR
In short: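 Luminescence (RLU), read 20 min after detection reagent, indicated CYP2D6 conversion of proluciferin to luciferin during a 1 h NADPH-dependent reaction at room temperature.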

[8] = biological target: Cytochrome P450 2C19 (Homo sapiens) (UniProt P33261); assay: Cytochrome P450 Family 2 Subfamily C Member 19 (CYP2C19) small molecule antagonists: luciferase reporter qHTS assay (AID 1671197); also: nearly all actives have a fitted effect of over 65% in size; also: potency is read from the fitted curve at half-maximal effect; as to activity change, negative = inhibition: series mostly up to about 120 µM
Chain of Cytochrome P450 2C19 (Homo sapiens) (P33261 whole entry, looked up): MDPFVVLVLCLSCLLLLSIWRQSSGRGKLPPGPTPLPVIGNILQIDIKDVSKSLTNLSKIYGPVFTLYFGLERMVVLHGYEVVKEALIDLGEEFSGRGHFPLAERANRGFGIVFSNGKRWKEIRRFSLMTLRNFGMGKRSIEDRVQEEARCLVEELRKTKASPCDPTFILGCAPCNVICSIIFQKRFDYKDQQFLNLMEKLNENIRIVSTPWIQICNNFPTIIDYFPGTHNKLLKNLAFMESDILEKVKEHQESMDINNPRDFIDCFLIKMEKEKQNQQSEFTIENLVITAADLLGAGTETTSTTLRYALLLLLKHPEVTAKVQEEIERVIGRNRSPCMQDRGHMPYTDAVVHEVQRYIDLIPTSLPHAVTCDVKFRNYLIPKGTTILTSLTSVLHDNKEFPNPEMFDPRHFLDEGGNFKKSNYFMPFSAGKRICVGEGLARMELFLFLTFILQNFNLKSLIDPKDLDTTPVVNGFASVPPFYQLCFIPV
In short: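 First, compounds are pinned into enzyme-substrate mix and held 10 min at room temperature. Second, NADPH regeneration solution is added and plates incubate 1 h at 37C. Third, detection reagent is added and luminescence read after 20 min.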

[9] = biological target: Cytochrome P450 2C9 (Homo sapiens) (UniProt P11712); assay: Cytochrome P450 Family 2 Subfamily C Member 9 (CYP2C9) small molecule antagonists: luciferase reporter qHTS assay (AID 1671198); also: nearly all actives have a fitted effect of over 50% in size; also: potency is read from the fitted curve at half-maximal effect; as to activity change, negative = inhibition: series mostly up to about 120 µM
Chain of Cytochrome P450 2C9 (Homo sapiens) (P11712 whole entry, looked up): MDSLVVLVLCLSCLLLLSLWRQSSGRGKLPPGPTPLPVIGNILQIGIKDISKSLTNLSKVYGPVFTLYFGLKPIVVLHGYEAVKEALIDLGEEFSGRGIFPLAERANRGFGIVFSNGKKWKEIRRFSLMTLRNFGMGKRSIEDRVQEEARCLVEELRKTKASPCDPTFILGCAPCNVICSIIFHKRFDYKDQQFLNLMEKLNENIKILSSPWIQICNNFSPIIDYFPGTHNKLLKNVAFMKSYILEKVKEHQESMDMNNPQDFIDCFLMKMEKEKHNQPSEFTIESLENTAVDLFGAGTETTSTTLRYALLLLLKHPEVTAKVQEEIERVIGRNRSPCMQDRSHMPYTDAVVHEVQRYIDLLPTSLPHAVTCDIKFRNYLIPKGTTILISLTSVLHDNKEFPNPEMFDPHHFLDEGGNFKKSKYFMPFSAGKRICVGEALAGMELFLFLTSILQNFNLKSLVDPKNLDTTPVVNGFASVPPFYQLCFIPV
In short: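 CYP2C9 activity was measured with a P450-Glo proluciferin substrate. Enzyme–substrate mix was held with compound for 10 min at room temperature, then NADPH regeneration solution was added for 1 h at 37C. Luciferin product was read as luminescence.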

[10] = biological target: Cytochrome P450 1A2 (Homo sapiens) (UniProt P05177); assay: Cytochrome P450 Family 1 Subfamily A Member 2 (CYP1A2) small molecule antagonists: luciferase reporter qHTS assay (AID 1671199); also: nearly all actives have a fitted effect of over 50% in size; also: potency is read from the fitted curve at half-maximal effect; as to activity change, negative = inhibition: series mostly up to about 120 µM
Chain of Cytochrome P450 1A2 (Homo sapiens) (P05177 whole entry, looked up): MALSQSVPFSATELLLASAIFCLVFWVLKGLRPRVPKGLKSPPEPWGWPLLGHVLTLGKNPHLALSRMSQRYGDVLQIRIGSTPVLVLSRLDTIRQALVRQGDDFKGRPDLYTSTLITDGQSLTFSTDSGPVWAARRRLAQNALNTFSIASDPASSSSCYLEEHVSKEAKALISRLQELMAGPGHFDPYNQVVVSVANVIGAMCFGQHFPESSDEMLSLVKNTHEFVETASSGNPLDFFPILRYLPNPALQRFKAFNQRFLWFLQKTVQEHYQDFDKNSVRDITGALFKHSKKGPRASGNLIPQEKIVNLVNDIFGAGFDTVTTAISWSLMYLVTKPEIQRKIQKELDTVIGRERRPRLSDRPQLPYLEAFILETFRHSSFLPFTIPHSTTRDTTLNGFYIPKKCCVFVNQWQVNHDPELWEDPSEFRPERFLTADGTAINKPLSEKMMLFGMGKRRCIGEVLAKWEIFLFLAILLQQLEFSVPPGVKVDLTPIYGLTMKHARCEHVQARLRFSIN
In short: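 CYP1A2 turnover of a luminogenic substrate was quantified after 1 h with NADPH regeneration at room temperature. Furafylline served as positive control.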

[11] = biological target: Voltage-gated inwardly rectifying potassium channel KCNH2 (Homo sapiens) (UniProt Q12809); assay: Human Ether-a-go-go-Related Gene (hERG) channel small molecule antagonists: fluorescence cell-based qHTS assay (AID 1671200)
Chain of Voltage-gated inwardly rectifying potassium channel KCNH2 (Homo sapiens) (Q12809 whole entry, looked up): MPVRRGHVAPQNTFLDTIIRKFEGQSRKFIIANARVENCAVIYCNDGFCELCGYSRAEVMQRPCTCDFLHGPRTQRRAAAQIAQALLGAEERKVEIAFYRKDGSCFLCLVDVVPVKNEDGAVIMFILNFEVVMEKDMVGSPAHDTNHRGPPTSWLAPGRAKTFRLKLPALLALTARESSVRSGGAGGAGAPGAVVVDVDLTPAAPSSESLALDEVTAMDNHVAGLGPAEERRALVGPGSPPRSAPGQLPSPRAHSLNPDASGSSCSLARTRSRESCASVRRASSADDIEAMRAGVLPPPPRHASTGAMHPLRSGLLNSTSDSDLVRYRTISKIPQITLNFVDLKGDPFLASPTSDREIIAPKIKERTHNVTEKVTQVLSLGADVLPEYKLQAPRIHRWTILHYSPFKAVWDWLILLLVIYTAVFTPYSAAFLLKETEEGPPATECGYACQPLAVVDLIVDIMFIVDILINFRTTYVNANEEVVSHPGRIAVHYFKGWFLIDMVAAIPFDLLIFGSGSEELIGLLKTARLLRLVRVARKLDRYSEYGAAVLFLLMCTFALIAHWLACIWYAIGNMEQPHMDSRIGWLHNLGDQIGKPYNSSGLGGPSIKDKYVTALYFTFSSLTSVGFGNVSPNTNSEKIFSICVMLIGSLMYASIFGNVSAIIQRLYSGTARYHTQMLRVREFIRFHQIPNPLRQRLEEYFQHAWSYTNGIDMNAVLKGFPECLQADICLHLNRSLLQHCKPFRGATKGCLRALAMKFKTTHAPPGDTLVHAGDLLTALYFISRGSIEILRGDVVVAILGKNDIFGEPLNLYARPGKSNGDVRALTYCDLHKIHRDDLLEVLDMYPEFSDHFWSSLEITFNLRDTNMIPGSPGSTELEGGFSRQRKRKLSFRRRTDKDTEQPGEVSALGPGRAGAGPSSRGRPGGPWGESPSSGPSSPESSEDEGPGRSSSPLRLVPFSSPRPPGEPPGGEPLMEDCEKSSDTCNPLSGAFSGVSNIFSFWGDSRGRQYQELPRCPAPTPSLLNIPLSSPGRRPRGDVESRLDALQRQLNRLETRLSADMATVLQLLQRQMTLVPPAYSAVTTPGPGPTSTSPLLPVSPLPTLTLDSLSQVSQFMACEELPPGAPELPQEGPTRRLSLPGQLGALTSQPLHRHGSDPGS
In short: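 Thallium flux as potassium surrogate: FluxOR II dye loaded 1 h at room temperature into hERG-expressing U2OS cells, then stimulus buffer added after 10 min. Kinetic 480 nm excitation/540 nm emission read, 2 min.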

[12] = biological target: Cytochrome P450 3A4 (Homo sapiens) (UniProt P08684); assay: Cytochrome P450 Family 3 Subfamily A Member 4 (CYP3A4) small molecule antagonists: luciferase reporter qHTS assay (AID 1671201); also: nearly all actives have a fitted effect of over 50% in size; also: potency is read from the fitted curve at half-maximal effect; as to activity change, negative = inhibition: series mostly up to about 120 µM
Chain of Cytochrome P450 3A4 (Homo sapiens) (P08684 whole entry, looked up): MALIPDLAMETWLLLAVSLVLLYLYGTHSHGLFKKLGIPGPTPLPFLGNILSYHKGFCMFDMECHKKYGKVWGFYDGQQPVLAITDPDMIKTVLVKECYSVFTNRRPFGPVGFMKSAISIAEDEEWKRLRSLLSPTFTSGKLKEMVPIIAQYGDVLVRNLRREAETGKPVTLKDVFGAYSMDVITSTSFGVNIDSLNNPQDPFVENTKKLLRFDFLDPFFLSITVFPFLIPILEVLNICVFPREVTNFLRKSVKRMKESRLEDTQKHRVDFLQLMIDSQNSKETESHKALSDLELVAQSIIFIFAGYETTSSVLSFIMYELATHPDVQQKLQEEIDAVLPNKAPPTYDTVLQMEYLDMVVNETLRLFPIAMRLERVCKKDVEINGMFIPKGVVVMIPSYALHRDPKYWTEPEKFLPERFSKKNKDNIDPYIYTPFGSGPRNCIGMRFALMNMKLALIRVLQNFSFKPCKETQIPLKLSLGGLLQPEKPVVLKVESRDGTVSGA
In short: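 Recombinant human CYP3A4 converts a proluciferin substrate to luciferin over 1 h at room temperature after NADPH regeneration solution is added (compound preincubated 10 min); detection reagent stops reaction, luminescence read 20 min later as relative units.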
% is scaled to controls: 0 for no effect and ±100 for the full control effect.

CCOC(=O)c1ccccc1
inactive: Potency [1] | outcome [2] | Potency [3] | outcome [4] | Potency [5] | Potency [6] | Potency [7] | Potency [8] | Potency [9] | Potency [10] | Potency [11] | Potency [12]

CC(CC=O)CC(C)(C)C (stereo not given)
active: Potency [6] 54.5 µM
inactive: Potency [1] | outcome [2] | Potency [3] | outcome [4] | Potency [5] | Potency [7] | Potency [8] | Potency [10] | Potency [11] | Potency [12]

C=CC(C)(CCC=C(C)C)OC(=O)CC (stereo not given)
inactive: Potency [1] | outcome [2] | Potency [3] | outcome [4] | Potency [5] | Potency [6] | Potency [7] | Potency [11]
active: Potency [8] 35.6 µM | Potency [9] 31.7 µM | Potency [12] 28.3 µM

CCCCCCCCCC[N+](C)(C)[O-]
active: Potency [7] 35.6 µM
inactive: Potency [1] | outcome [2] | Potency [3] | outcome [4] | Potency [5] | Potency [6] | Potency [9] | Potency [10] | Potency [11] | Potency [12]

C=COCC1CCC(COC=C)CC1 (stereo not given)
inactive: Potency [1] | outcome [2] | Potency [3] | outcome [4] | Potency [5] | Potency [6] | Potency [7] | Potency [9] | Potency [10] | Potency [11] | Potency [12]

OCCc1ccccn1
inactive: Potency [1] | outcome [2] | Potency [3] | outcome [4] | Potency [5] | Potency [6] | Potency [8] | Potency [9] | Potency [10] | Potency [11] | Potency [12]

O=C(O)CCSCCC(=O)O
inactive: Potency [1] | outcome [2] | Potency [3] | outcome [4] | Potency [5] | Potency [6] | Potency [8] | Potency [9] | Potency [10] | Potency [11]

CCCCCCCCCCCCCCC(=O)O
active: Potency [10] 35.7 µM
inactive: Potency [1] | outcome [2] | Potency [3] | outcome [4] | Potency [5] | Potency [6] | Potency [7] | Potency [9] | Potency [11] | Potency [12]

CO[Si](C)(OC)c1ccccc1
active: Potency [6] 30.6 µM | Potency [8] 7.1 µM | Potency [9] 35.6 µM | Potency [12] 25.2 µM
inactive: Potency [1] | outcome [2] | Potency [3] | outcome [4] | Potency [5] | Potency [7] | Potency [11]

O=C(CO)[C@@H](O)[C@H](O)[C@@H](O)CO
inactive: Potency [1] | outcome [2] | Potency [3] | outcome [4] | Potency [5] | Potency [6] | Potency [7] | Potency [8] | Potency [9] | Potency [10] | Potency [11] | Potency [12]

CC(=O)C1CCCCC1=O (stereo not given)
inactive: Potency [1] | outcome [2] | Potency [3] | outcome [4] | Potency [5] | Potency [6] | Potency [7] | Potency [10] | Potency [11]

CC(C)=CCC/C(C)=C/C#N
inactive: Potency [1] | outcome [2] | Potency [3] | outcome [4] | Potency [5] | Potency [6] | Potency [7] | Potency [9] | Potency [11] | Potency [12]

O=S(=O)(O)c1cccc2c(S(=O)(=O)O)cccc12
active: Potency [9] 70.9 µM | Potency [10] 79.5 µM
inactive: Potency [1] | outcome [2] | Potency [3] | outcome [4] | Potency [5] | Potency [6] | Potency [7] | Potency [11] | Potency [12]

CCCCN(CCC(=O)OCC)C(C)=O
active: Potency [8] 35.6 µM
inactive: Potency [1] | outcome [2] | Potency [3] | outcome [4] | Potency [5] | Potency [6] | Potency [7] | Potency [9] | Potency [11] | Potency [12]

CC1OC1C1CCC2(C)OC2C1 (stereo not given)
inactive: Potency [1] | outcome [2] | Potency [3] | outcome [4] | Potency [5] | Potency [6] | Potency [7] | Potency [9] | Potency [10] | Potency [11]

Nc1ccn([C@@H]2O[C@H](CO)[C@@H](O)[C@@H]2O)c(=O)n1
inactive: Potency [1] | outcome [2] | Potency [3] | outcome [4] | Potency [5] | Potency [6] | Potency [7] | Potency [10] | Potency [11] | Potency [12]

CC(C)C(=O)OC(=O)C(C)C
inactive: Potency [1] | outcome [2] | Potency [3] | outcome [4] | Potency [5] | Potency [6] | Potency [8] | Potency [9] | Potency [10] | Potency [11] | Potency [12]

C[N+]1(CC2COC(c3ccccc3)(c3ccccc3)O2)CCCCC1 (stereo not given)
inactive: activity change, negative = cytotoxicity [1] -0.185% [at 19 µM] | caspase activation [2] -0.482% [at 19 µM] | activity change, negative = cytotoxicity [3] 2.24% [at 19 µM] | caspase-3/7 activation [4] -0.436% [at 19 µM] | activity change, negative = cytotoxicity [5] 9.88% [at 19 µM] | activation [6] 5.26% [at 19 µM] | Potency [8] | Potency [10] | activity change, negative = inhibition [11] -15.6% [at 15.8 µM] | activity change, negative = inhibition [12] -9.22% [at 23.6 µM]
active: Potency [7] 1.69 µM

CN(C)CCCN(C)CCCN(C)C
inactive: Potency [1] | outcome [2] | Potency [3] | outcome [4] | Potency [5] | Potency [6] | Potency [7] | Potency [8] | Potency [9] | Potency [11] | Potency [12]
